Test results: the supplement of paper PMC8866396
± gives the standard deviation of the averaged measurements.

Experiments:
IL-6-GFP PC-9GR = experiment: cell viability (CCK-8 OD) relative to DMSO control (fraction of control); higher = more viable cells; conditions: compound concentration: 10 uM; treatment time: 48 h
Procedure, shortened: (§1)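 In 96-well plates, 3000 cells/well of PC-9 or PC-9GR lung cancer cells with lentiviral IL-6-GFP overexpression received each compound of a purchased 510-compound library at a final 10 μM for 48 h. Viability, measured by CCK-8 absorbance, is each well's optical density relative to the vehicle control well. Data come from two independent replicates.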

IL-6-GFP PC-9 = experiment: as above; conditions: compound concentration: 10 uM; treatment time: 48 h
Procedure, shortened: as §1

Structure (SMILES) | cell viability (IL-6-GFP PC-9GR) | cell viability (IL-6-GFP PC-9)
CC(C)C1C(=O)NC(CCCNC(=N)N)C(=O)NCC(=O)NC(CC(=O)O)C(=O)NC(Cc2ccccc2)C(=O)N1C.O=C(O)C(F)(F)F (centres undefined) | 1.13 ± 0.28 | 1.26 ± 0.087
OCc1ccccc1OC1OC(CO)C(O)C(O)C1O (centres undefined) [Salicin] | 1.49 ± 0.23 | 1.2 ± 0.097
Cl.N=C1CCCN1Cc1[nH]c(=O)[nH]c(=O)c1Cl [Tipiracil hydrochloride] | 1.14 ± 0.35 | 1.25 ± 0.059
CC(=O)c1c(C)c2cnc(Nc3ccc(N4CCNCC4)cn3)nc2n(C2CCCC2)c1=O.O=S(=O)(O)CCO | 0.918 ± 0.1 | 0.811 ± 0.26
O=C(/C=C/c1cccc(S(=O)(=O)Nc2ccccc2)c1)NO [Belinostat (PXD101)] | 0.374 ± 0.026 | 0.262 ± 0.075
Cc1ccc(C(C)C)cc1 [p-Cymene] | 0.822 ± 0.24 | 1.249 ± 0.011
CN(C)C(=O)COC(=O)Cc1ccc(OC(=O)c2ccc(NC(=N)N)cc2)cc1.CS(=O)(=O)O [Camostat Mesilate] | 0.986 ± 0.098 | 1.13 ± 0.049
CCOC(=O)c1c(N)sc2c1CCN(Cc1ccccc1)C2.Cl [Tinoridine hydrochloride] | 1.12 ± 0.27 | 1.12 ± 0.061
COc1cc(N2CCC(N3CCN(C)CC3)CC2)ccc1Nc1ncc(Cl)c(Nc2ccccc2P(C)(C)=O)n1 | 0.688 ± 0.15 | 0.41 ± 0.083
C=CC(=O)Nc1cccc(Oc2nc(Nc3ccc(N4CCN(C)CC4)cc3)nc3ccsc23)c1 | 0.393 ± 0.19 | 0.465 ± 0.07
Cn1c(=O)cc(N2CCCC(N)C2)n(Cc2cc(F)ccc2C#N)c1=O.O=C(O)CCC(=O)O (centres undefined) [Trelagliptin succinate] | 0.825 ± 0.15 | 1.07 ± 0.15
CC1CC2C(C(O)CC3(C)C2CCC3(O)C(=O)COC(=O)CCC(=O)O)C2(C)C=CC(=O)C=C12 (centres undefined) [Methylprednisolone hemisuccinate] | 0.848 ± 0.037 | 0.911 ± 0.24
CCOC(=O)c1ccc(C#Cc2ccc3c(c2)C(C)(C)CCS3)nc1 [Tazarotene] | 1.32 ± 0.14 | 1.15 ± 0.041
C#Cc1cccc(Nc2ncnc3cc(OCCOC)c(OCCOC)cc23)c1.Cl [Erlotinib HCl (OSI-744)] | 0.817 ± 0.21 | 0.388 ± 0.33
CNC(=O)c1cc(Oc2ccc(NC(=O)Nc3ccc(Cl)c(C(F)(F)F)c3)c(F)c2)ccn1 [Regorafenib (BAY 73-4506)] | 0.833 ± 0.029 | 0.476 ± 0.11
Cc1nc(Nc2ncc(C(=O)Nc3c(C)cccc3Cl)s2)cc(N2CCN(CCO)CC2)n1.O [Dasatinib Monohydrate] | 0.687 ± 0.054 | 0.488 ± 0.059
CNCC(O)c1ccc(O)c(O)c1.O=C(O)C(O)C(O)C(=O)O (centres undefined) [Epinephrine bitartrate] | 1.17 ± 0.15 | 1.2 ± 0.022
COc1ccc(-c2cc(=S)ss2)cc1 [Anethole trithione] | 0.868 ± 0.15 | 1.17 ± 0.031
CCc1nc(C(N)=O)c(Nc2ccc(N3CCC(N4CCN(C)CC4)CC3)c(OC)c2)nc1NC1CCOCC1 [Gilteritinib (ASP2215)] | 0.333 ± 0.021 | 0.315 ± 0.11
CC1(C)OC2CC3C4CCC5=CC(=O)C=CC5(C)C4(F)C(O)CC3(C)C2(C(=O)CO)O1 (centres undefined) [Triamcinolone Acetonide] | 1.15 ± 0.023 | 0.9016 ± 0.0065
COc1cc(C(=O)NS(=O)(=O)c2ccccc2C)ccc1Cc1cn(C)c2ccc(NC(=O)OC3CCCC3)cc12 [Zafirlukast] | 1.31 ± 0.026 | 0.967 ± 0.023
CCC(=O)OC1(C(=O)CCl)C(C)CC2C3CC(F)C4=CC(=O)C=CC4(C)C3(F)C(O)CC21C (centres undefined) [Halobetasol Propionate] | 0.859 ± 0.011 | 1.05 ± 0.29
CN(C)c1cc(CNCC(C)(C)C)c(O)c2c1CC1CC3C(N(C)C)C(O)=C(C(N)=O)C(=O)C3(O)C(O)=C1C2=O.Cc1ccc(S(=O)(=O)O)cc1 (centres undefined) [Omadacycline tosylate] | 1.02 ± 0.039 | 1.3 ± 0.11
Cl.c1ccc2c(c1)CCCC2C1=NCCN1 (centres undefined) [Tetrahydrozoline HCl] | 0.987 ± 0.049 | 1.13 ± 0.15
Cc1ccc(Cl)c(Nc2ccccc2C(=O)[O][Na])c1Cl [Meclofenamate Sodium] | 0.983 ± 0.054 | 1.02 ± 0.11
CC(=O)C1CCC2C3CC(C)C4=CC(=O)CCC4(C)C3C(O)CC12C (centres undefined) [Medrysone] | 0.958 ± 0.024 | 1.15 ± 0.051
COc1nc2ccc(Br)cc2cc1C(c1ccccc1)C(O)(CCN(C)C)c1cccc2ccccc12.O=C(O)/C=C/C(=O)O (centres undefined) [Bedaquiline fumarate] | 1.18 ± 0.17 | 1.15 ± 0.067
